Results filed as inconclusive are left out. Active and inactive are the calls of the source. Unless noted, calls come from the whole dose curve; as a rule, active = well fitted curve in either direction with a large enough effect (not every such curve was filed as active); inconclusive = small, poorly fitted or top-dose-only effect, or another doubt; inactive = flat fitted curve, though single readings scatter.
How the values were obtained:
[1] = biological target: Lysosomal acid glucosylceramidase (Homo sapiens) (UniProt P04062); test: Glucocerebrosidase-p2 (AID 348; in the data active = potency below about 10 µM; note: potency is the fitted concentration of half-maximal effect); settings: purified GBA, blue fluorogenic substrate, 40 min
In short: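 Normal human glucocerebrosidase (0.2 nM) with blue fluorogenic substrate (80 uM final) in citrate/phosphate pH 5.9 with 10mM sodium taurocholate, 0.01% tween-20; 40 min RT, NaOH/glycine stop; fluorescence Ex 365/Em 440; AC50 from a titration from 0.6 nM upwards.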

[2] = AP1 Signaling Pathway (AID 357); settings: ME-180 AP-1-bla reporter, EGF-induced, beta-lactamase ratio, 5 h; at 7.69 µM (top of the series) unless noted;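 note: ME-180 reporter cells stimulated with EGF at its EC50 level; % is set by controls: 0 for no effect and ±100 for the full control effect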
In short: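 Modulation of EGF-driven AP-1 transcription was assessed with a beta-lactamase reporter in ME-180 cells. Compound and EC50 EGF were co-incubated 5 hours at 37 °C before 2.5-hour CCF4 loading at room temperature and dual-emission reading.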

[3] = biological target: Cytochrome P450 1A2 (Homo sapiens) (UniProt P05177); test: p450-cyp1a2 (AID 410; calls by dose curve; note: potency is the fitted concentration of half-maximal effect;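 for activity change, negative = inhibition: -100% = full effect of reference inhibitor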); settings: recombinant CYP1A2, luciferin-ME demethylation, luminescence; series mostly up to 11.4 µM
In short: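 Luminescent demethylation readout: Luciferin-ME (100uM, equal to Km) turned over by 20nM CYP1A2 for 60 min at room temperature after NADPH regeneration addition, following 10 min compound preincubation. Normalization used 57 uM furafylline as full inhibition.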

[4] = Stat Signaling Pathway (AID 446); settings: ME-180 SIE beta-lactamase reporter, IL-6 stimulated, 5 h; at 7.69 µM (top of the series) unless noted;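 note: ME-180 cervical cancer cells given 40 pM IL-6 alongside compound; SIE-controlled beta-lactamase reporter measured as 460/530 nm FRET emission ratio; % is set by controls: 0 for no effect and ±100 for the full control effect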
In short: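 FRET read-out (405 nm excitation, 460/530 nm emission) of a beta-lactamase reporter under a STAT-inducible element in ME-180 cervical carcinoma cells. Cells with compound receive 40 pM IL-6 for 5 h. Values are normalised to AC90 stimulation and AC90 JAK-inhibitor controls.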

[5] = biological target: Glucocorticoid receptor (Homo sapiens) (UniProt P04150); test: GR-GFP Redistribution (AID 450;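 active = compounds whose dose series gives a full or clear partial fitted curve of increased nuclear translocation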; note: potency is the fitted concentration of half-maximal effect); settings: U2OS GR-GFP nuclear translocation, laser cytometry, 2 h
[6] = biological target: Glucocorticoid receptor (Homo sapiens) (UniProt P04150); test: GR-EFC Redistribution (AID 451; calls by dose curve; note: potency is the fitted concentration of half-maximal effect); settings: CHO-K1 GR-EFC translocation, beta-gal luminescence, 2 h
In short: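 CHO-K1 cells stably expressing nuclear-localized β-gal enzyme acceptor and GR fused C-terminally to the enzyme donor fragment; ligand-driven nuclear translocation restores β-gal by complementation. Compounds titrated up to 46 uM final, 2 h at 37 °C; luminescence read.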

[7] = biological target: Mitogen-activated protein kinase 10 (Mus musculus) (UniProt Q61831); test: JNK3 AlphaScreen Assay (AID 530); settings: JNK3 lysate, c-Jun phosphorylation; series mostly up to 11.4 µM;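 note: kinase came from lysate of stimulated human HepG2 cells; signal reports phosphorylation of biotinylated GST-cJun 1-79 at Ser73 with 10 µM ATP; % is set by controls: 0 for no effect and ±100 for the full control effect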
In short: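 Phosphorylation of biotinylated GST-cJun(1-79) at Ser73 is measured by AlphaScreen proximity luminescence. Enzyme is JNK3 in HepG2 lysates activated with interleukin-1beta and tumor necrosis factor alpha; ATP is 10 uM final.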

[8] = biological target: 3',5'-cyclic-AMP phosphodiesterase 4B (Homo sapiens) (UniProt Q07343); test: qHTS Assay for Inhibitors of PDE-IV (AID 607; active = well fitted activation curve with a large enough effect in the main read-out, with a control signal flat, not every such curve was filed as active; note: % of control where 0% means no effect); settings: HEK293 ACTOne CNG channel cells, membrane potential fluorescence; series mostly up to 22.9 µM
In short: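 Cell-based read-out of cAMP via a modified cyclic nucleotide-gated channel and membrane potential dye (535/590 nm) in HEK293 cells expressing PDE4 endogenously. Compounds tested up to 22.9 uM final; 100 uM RO 20-1724 reference.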

[9] = NFAT Signaling Pathway (AID 444); settings: Jurkat NFAT-bla M1, carbachol, beta-lactamase ratio, 5 h; at 7.69 µM (top of the series) unless noted;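 note: carbachol stimulus at about its EC50 of 1 µM final; % is set by controls: 0 for no effect and ±100 for the full control effect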
In short: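 Jurkat cells carrying an NFAT-driven β-lactamase reporter and co-transfected muscarinic M1 receptor were treated with compound plus carbachol (1 uM final, an EC50 level) for 5 h at 37 °C. CCF4 loading followed for 1 h at RT; 460/530 nm ratio gave %activity.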

[10] = qHTS Assay for Identification of Small Molecule Agonists for Hypoxia Response Element Signaling Pathway (AID 914; active = well fitted activation curve with a large enough effect in the signal ratio, with a control signal flat, not every such curve was filed as active; the % refers to the signal ratio; note: % of control where 0% means no effect); settings: ME-180 (cervical carcinoma) HRE-bla reporter, beta-lactamase ratio, CoCl2, 17 h; activation: active compounds read high
In short: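 A beta-lactamase reporter under hypoxia response element control in ME-180 cells served as the system. Compound titrations plus EC50 CoCl2 ran 17 h at 37 degrees Celsius; AC50 values were fitted from %Activity.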

[11] = biological target: Cytochrome P450 2C9 (Homo sapiens) (UniProt P11712); test: qHTS Assay for Inhibitors and Substrates of Cytochrome P450 2C9 (AID 883; active = well fitted curve in the direction sought with a large enough effect; an effect the other way counts as inactive or inconclusive; note: potency is the fitted concentration of half-maximal effect; nearly all actives have a fitted effect of over 60% in size); settings: recombinant CYP2C9, luciferin-H luminescence, 60 min; series mostly up to 11.4 µM
In short: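 CYP2C9 deoxyluciferin hydroxylation, 37C, 60 min with NADPH regeneration; 10nM enzyme, 100uM Luciferin-H (KM). Glo detection reagent stopped reaction; luminescence normalized to sulphaphenazole (57uM) full inhibition.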

[12] = biological target: Cytochrome P450 2C19 (Homo sapiens) (UniProt P33261); test: qHTS Assay for Inhibitors and Substrates of Cytochrome P450 2C19 (AID 899; active = well fitted curve in the direction sought with a large enough effect; an effect the other way counts as inactive or inconclusive; note: nearly all actives have a fitted effect of over 60% in size; note: potency is the fitted concentration of half-maximal effect); settings: recombinant CYP2C19, luciferin-H EGE luminescence; series mostly up to 11.4 µM
In short: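 In 50mM KPO4, the reaction held 5nM enzyme and KM-level (10uM) Luciferin-H EGE; it ran 60 min at 37C after NADPH regeneration and a 10 min compound preincubation. Luminescence values were scaled to 57uM ketoconazole as complete inhibition.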

[13] = biological target: ATP-dependent 6-phosphofructokinase (Trypanosoma brucei brucei) (UniProt O15648); test: qHTS Assay to Find Inhibitors of T. brucei phosphofructokinase: hit validation (AID 492961; active = well fitted curve in the direction sought with a large enough effect; an effect the other way counts as inactive or inconclusive); settings: T. brucei PFK, ADP-Glo luminescence; series mostly up to 51.4 µM
In short: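 Reaction: 0.1 M triethanolamine pH 8.0, 5 mM MgCl2, F6P 0.5 mM, ATP 0.1 mM, PFK 1.25 nM, 45 min RT. Read-out: ADP-Glo luminescence. Analysis: concentration-response fits, classed by r2 and efficacy.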

[14] = qHTS profiling for inhibitors of Plasmodium falciparum proliferation (AID 504749; active = well fitted curve in the direction sought with a large enough effect; an effect the other way counts as inactive or inconclusive;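 note: 0% = DMSO vehicle and full inhibition = artemisinin control; nearly all actives have a fitted effect of over 60% in size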); settings: P. falciparum in erythrocytes, SYBR Green DNA, 72 h, at 28.7 µM (top of the series)
In short: (§1)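 Quantitative HTS: compounds pinned into medium, infected erythrocytes added (0.3% parasitemia, 2.5% hematocrit), 72 h culture at 37 C under 5% CO2. Saponin/Triton lysis with SYBR Green I, overnight RT, then fluorescence read.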

CP192 = test: as above; settings: P. falciparum in erythrocytes, SYBR Green DNA, 72 h; series mostly up to 28.7 µM
In short: as §1

CP203 = test: as above; settings: P. falciparum in erythrocytes, SYBR Green DNA, 72 h; series mostly up to 28.7 µM
In short: as §1

W2 = test: as above; settings: P. falciparum in erythrocytes, SYBR Green DNA, 72 h; series mostly up to 28.7 µM
In short: as §1

Sequence of Glucocorticoid receptor (Homo sapiens) (P04150 whole entry, looked up, the tested form may be a part): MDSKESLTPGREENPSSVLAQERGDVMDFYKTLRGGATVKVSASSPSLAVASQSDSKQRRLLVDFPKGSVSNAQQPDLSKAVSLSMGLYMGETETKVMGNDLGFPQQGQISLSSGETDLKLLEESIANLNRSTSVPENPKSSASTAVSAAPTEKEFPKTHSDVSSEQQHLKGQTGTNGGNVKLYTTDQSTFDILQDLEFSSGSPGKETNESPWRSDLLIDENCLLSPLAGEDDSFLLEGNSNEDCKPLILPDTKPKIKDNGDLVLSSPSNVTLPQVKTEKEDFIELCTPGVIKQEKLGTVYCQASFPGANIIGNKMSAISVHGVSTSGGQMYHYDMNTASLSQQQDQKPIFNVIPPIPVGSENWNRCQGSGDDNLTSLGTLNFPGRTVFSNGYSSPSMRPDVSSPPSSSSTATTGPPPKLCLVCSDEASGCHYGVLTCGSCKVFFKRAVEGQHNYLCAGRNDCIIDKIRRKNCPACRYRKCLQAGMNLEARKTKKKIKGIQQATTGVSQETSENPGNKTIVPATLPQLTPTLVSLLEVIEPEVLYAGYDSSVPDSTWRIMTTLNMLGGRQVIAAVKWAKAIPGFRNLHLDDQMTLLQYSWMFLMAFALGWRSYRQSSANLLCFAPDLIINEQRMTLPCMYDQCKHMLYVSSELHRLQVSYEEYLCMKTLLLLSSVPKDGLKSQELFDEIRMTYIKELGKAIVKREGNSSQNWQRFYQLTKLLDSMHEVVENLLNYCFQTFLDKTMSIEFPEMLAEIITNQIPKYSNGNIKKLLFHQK
Sequence of 3',5'-cyclic-AMP phosphodiesterase 4B (Homo sapiens) (Q07343 whole entry, looked up): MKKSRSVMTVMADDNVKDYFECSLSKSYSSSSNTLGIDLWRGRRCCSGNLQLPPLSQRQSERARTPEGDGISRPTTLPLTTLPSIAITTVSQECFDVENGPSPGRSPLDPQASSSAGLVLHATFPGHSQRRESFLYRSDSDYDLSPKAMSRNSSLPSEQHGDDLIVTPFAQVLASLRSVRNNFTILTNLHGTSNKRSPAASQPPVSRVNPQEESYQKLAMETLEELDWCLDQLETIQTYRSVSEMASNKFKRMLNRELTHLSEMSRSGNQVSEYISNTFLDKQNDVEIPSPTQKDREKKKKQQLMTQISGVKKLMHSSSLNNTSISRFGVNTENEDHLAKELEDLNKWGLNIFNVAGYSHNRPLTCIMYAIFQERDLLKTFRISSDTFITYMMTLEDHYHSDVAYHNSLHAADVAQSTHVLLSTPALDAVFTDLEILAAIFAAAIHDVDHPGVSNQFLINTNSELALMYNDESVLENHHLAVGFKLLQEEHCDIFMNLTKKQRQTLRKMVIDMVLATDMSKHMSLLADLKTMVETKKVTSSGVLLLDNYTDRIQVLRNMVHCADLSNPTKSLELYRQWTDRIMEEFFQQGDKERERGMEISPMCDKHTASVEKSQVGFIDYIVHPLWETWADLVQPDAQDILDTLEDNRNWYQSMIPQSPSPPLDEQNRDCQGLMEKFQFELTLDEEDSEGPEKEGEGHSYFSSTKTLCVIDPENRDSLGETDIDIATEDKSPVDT
Sequence of Cytochrome P450 1A2 (Homo sapiens) (P05177 whole entry, looked up): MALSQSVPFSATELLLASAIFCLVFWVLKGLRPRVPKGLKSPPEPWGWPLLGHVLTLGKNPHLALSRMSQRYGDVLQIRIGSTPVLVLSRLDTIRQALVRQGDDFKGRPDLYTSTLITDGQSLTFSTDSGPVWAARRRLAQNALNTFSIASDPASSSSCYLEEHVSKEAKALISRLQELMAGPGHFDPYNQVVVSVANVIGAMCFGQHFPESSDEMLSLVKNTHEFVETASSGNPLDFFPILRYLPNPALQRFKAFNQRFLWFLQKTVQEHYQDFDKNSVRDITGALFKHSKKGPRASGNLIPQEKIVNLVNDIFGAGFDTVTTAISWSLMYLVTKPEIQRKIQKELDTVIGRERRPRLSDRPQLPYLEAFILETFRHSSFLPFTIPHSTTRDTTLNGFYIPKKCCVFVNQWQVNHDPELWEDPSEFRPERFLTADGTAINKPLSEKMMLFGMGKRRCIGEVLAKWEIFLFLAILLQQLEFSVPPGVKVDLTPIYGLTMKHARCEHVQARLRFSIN
Sequence of Lysosomal acid glucosylceramidase (Homo sapiens) (P04062 whole entry, looked up): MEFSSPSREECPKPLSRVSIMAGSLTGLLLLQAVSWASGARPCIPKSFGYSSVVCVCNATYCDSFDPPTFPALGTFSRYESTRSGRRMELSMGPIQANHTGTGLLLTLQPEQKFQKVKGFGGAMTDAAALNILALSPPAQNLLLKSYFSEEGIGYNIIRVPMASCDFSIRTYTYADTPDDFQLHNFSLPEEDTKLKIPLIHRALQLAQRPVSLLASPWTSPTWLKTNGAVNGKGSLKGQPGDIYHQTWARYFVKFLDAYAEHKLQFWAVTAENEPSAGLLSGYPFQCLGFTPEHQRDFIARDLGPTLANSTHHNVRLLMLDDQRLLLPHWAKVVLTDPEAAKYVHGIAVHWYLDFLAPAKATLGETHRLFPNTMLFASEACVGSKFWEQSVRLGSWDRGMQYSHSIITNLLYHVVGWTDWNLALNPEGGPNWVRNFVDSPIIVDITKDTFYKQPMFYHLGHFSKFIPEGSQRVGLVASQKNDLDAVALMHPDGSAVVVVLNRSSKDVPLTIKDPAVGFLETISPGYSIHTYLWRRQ
Sequence of Cytochrome P450 2C19 (Homo sapiens) (P33261 whole entry, looked up): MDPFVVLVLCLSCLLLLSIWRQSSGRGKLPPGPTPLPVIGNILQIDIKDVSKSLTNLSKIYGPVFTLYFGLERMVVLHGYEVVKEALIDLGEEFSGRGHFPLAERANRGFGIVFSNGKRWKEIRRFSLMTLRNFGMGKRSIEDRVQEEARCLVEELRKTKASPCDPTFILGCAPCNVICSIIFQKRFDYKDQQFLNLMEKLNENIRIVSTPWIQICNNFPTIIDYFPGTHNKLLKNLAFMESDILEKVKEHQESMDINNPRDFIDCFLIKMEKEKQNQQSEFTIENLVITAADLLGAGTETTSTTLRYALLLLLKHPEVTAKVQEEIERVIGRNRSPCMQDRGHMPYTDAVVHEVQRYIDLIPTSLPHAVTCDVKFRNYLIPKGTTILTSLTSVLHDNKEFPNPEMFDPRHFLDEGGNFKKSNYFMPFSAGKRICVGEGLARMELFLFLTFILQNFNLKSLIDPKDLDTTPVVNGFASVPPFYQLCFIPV
Sequence of ATP-dependent 6-phosphofructokinase (Trypanosoma brucei brucei) (O15648 whole entry, looked up): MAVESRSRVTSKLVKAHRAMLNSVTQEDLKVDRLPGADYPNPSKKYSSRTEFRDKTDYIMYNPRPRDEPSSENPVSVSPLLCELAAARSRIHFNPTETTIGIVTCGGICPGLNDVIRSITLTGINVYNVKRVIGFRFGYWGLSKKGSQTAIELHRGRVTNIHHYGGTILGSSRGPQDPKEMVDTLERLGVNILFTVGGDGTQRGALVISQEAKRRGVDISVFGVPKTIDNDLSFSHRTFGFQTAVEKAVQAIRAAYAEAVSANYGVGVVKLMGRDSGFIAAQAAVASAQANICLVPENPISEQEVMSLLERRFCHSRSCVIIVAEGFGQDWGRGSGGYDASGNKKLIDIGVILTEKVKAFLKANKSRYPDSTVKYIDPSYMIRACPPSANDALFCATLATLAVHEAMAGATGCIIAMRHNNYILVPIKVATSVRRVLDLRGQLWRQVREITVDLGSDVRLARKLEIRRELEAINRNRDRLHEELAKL
Sequence of Cytochrome P450 2C9 (Homo sapiens) (P11712 whole entry, looked up): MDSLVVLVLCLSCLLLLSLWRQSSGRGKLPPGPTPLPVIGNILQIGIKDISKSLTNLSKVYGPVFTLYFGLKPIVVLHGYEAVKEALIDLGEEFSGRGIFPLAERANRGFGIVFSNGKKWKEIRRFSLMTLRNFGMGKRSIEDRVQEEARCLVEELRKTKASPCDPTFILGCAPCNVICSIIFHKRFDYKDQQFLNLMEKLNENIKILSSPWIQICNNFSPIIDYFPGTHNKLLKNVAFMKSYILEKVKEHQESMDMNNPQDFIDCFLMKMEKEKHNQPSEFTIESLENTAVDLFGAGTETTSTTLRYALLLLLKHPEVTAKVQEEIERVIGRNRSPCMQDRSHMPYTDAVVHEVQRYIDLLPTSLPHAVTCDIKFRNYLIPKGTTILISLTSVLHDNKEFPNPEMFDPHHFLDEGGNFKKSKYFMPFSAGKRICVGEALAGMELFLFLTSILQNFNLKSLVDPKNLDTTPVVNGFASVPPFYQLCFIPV

CN(C)CCC(=O)[C@@]1(O)CC[C@H]2[C@H]3CC=C4C[C@@H](O)CC[C@]4(C)[C@H]3CC[C@]21C
inactive: Potency [1] > 11.4 µM | activity change, negative = inhibition [2] 3.32% | Potency [3] | activity, negative = inhibition [4] -18.3% | Potency [5] > 46 µM | Potency [6] > 9.22 µM | Potency [7] | Potency [8]

O=C1[C@@H]2[C@@H](C(=O)N1c1ccc(OCc3ccccc3)cc1)[C@@H]1c3ccccc3[C@@H]2[n+]2ccccc21
inactive: Potency [1] > 11.4 µM | activity change, negative = inhibition [2] -1.52% | Potency [3] | activity, negative = inhibition [4] 4.93% | Potency [5] > 46 µM | Potency [6] > 9.22 µM | Potency [7] | Potency [8]

Cc1cc(C2(c3cc(C)c(O)c(C(=O)O)c3)OS(=O)(=O)c3ccccc32)cc(C(=O)O)c1O
inactive: Potency [1] > 11.4 µM | activity change, negative = inhibition [2] -7.31% | Potency [3] | activity change, negative = inhibition [9] -1.56% | Potency [5] > 46 µM | Potency [6] > 9.22 µM | Potency [7] | Potency [8] | activation [10] -3.84%

N=C1CCC[C@@H]1C(=S)SCCC(N)=O
inactive: Potency [1] > 11.4 µM | activity change, negative = inhibition [2] -7.71% | activity, negative = inhibition [4] -12.4% | Potency [5] > 46 µM | Potency [6] > 9.22 µM | Potency [7] | Potency [8]
active: Potency [3] 3.16 µM

C[C@@H]1c2ccccc2Cn2cc3c(c21)C(=O)c1cccc(OP(=O)(O)OCc2ccccc2)c1C3=O
active: Potency [3] 3.16 µM
inactive: Potency [1] > 11.4 µM | activity change, negative = inhibition [2] -3.62% | activity, negative = inhibition [4] -19.6% | Potency [5] > 46 µM | Potency [6] > 9.22 µM | Potency [7] | Potency [8]

C[C@@H](CSC(=N)N)C(N)=O
inactive: Potency [1] > 11.4 µM | activity change, negative = inhibition [2] -3.05% | activity change, negative = inhibition [3] -6.6% [at 2.29 µM] | activity change, negative = inhibition [9] 13.8% | Potency [6] > 9.22 µM | Potency [7] | Potency [8]

CC1=c2c(oc3cc(O)c(Nc4c(C)cc(O)cc4O)c(C)c23)=CC(=O)C1=Nc1c(C)cc(O)cc1O
inactive: Potency [1] > 11.4 µM | activity change, negative = inhibition [2] -6.5% | activity change, negative = inhibition [9] -22.3% | Potency [5] > 46 µM | Potency [6] > 9.22 µM | Potency [8]
active: Potency [3] 3.16 µM | Potency [11] 3.16 µM | Potency [12] 3.16 µM

OC[C@@H]1O[C@H](n2cnc3c(/C=C(\O)c4ccccc4)ncnc32)[C@H](O)[C@@H]1O
inactive: Potency [1] > 11.4 µM | activity change, negative = inhibition [2] -7.91% | activity, negative = inhibition [4] -0.249% | Potency [5] > 46 µM | Potency [6] > 9.22 µM | Potency [7] | Potency [8]
active: Potency [3] 0.501 µM

CC1(C)[C@@H]2CC[C@]1(C)[C@@H](OC(=O)CSC#N)C2
inactive: Potency [1] > 11.4 µM | activity change, negative = inhibition [2] -4% | activity change, negative = inhibition [3] -18.3% [at 2.29 µM] | activity change, negative = inhibition [9] 18.3% | Potency [7] | Potency [8] | activation [10] -0.299% | outcome [13] | activity, negative = inhibition ([14]; parasite line A) -6.1% | activity, negative = inhibition ([14]; parasite line B) -5.42% | Potency (CP192) | Potency (CP203) | Potency (W2)

O=C(O)/C=C\C(=O)N1Cc2cc3ccccc3nc2C1
inactive: Potency [1] > 11.4 µM | activity change, negative = inhibition [2] 6.48% | Potency [3] | activity, negative = inhibition [4] 12.1% | Potency [5] > 46 µM | Potency [6] > 9.22 µM | Potency [7] | Potency [8]

COc1ncc2nc(CCc3ccccc3)c(=O)n(C)c2n1
inactive: Potency [1] > 11.4 µM | activity change, negative = inhibition [2] -29.7% | activity, negative = inhibition [4] -1.2% | Potency [5] > 9.22 µM | Potency [6] > 46 µM | Potency [7] | Potency [8]
active: Potency [3] 5.01 µM

COc1ccc2cc1Oc1ccc(cc1)C[C@@H]1c3c(cc(OC)c4c3Oc3cc5c(cc3O4)CCN[C@H]5C2)CCN1C
inactive: Potency [1] > 11.4 µM | activity change, negative = inhibition [2] -4.55% | Potency [3] | activity, negative = inhibition [4] 14.2% | Potency [5] > 46 µM | Potency [6] > 9.22 µM | Potency [7] | Potency [8]

C[N+](C)(C)c1ncnc2c1ncn2[C@@H]1CCCCO1
inactive: Potency [1] > 11.4 µM | activity change, negative = inhibition [2] 10.7% | activity change, negative = inhibition [3] 2.3% [at 2.29 µM] | activity change, negative = inhibition [9] 5.08% | Potency [5] > 46 µM | Potency [6] > 9.22 µM | Potency [7] | Potency [8] | Potency [12]

Cc1ncn(-c2ccccc2O)c1C
inactive: Potency [1] > 11.4 µM | activity change, negative = inhibition [2] 4.1% | activity, negative = inhibition [4] 6.2% | Potency [5] > 46 µM | Potency [6] > 9.22 µM | Potency [7] | Potency [8]
active: Potency [3] 0.794 µM

Source: PubChem BioAssay (NCATS)
